Reference: PubChem BioAssay
Calls of active or inactive are those of the source. Unless noted, the rule behind the calls is not given here.

Experiments:
[1] = resazurin metabolic signal in HepG2 cells – cell-based, resazurin fluorescence, 24 h, PK04 Diversity Set, profiling panel (AID 1172); conditions: HepG2 viability, higher = more signal
[2] = budding yeast growth changes without added modifier – OD600, strain BY4716, 24 h, basal condition, primary screen (AID 1173); conditions: S. cerevisiae BY4716 growth, OD600, 24 h; higher = more signal, called active from +8 up or from −8 down
[3] = viability profiling in MM1S myeloma cells – cell-based, resazurin fluorescence, basal, 24 h, PK04 Diversity Set, profiling panel (AID 1174); conditions: higher = more signal, called active from +8 up or from −8 down;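 note: MM1S multiple myeloma cell line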
[4] = biological target: Dihydroorotate dehydrogenase (quinone), mitochondrial (Plasmodium falciparum (isolate 3D7)) (UniProt Q08210); assay: inhibition of P. falciparum DHODH – biochemical, C-terminal His tag, absorbance 600 nm, primary screen (AID 1175); conditions: PfDHODH enzyme, DCIP absorbance 600 nm; higher = more signal, called active from +8 up or from −8 down;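 note: recombinant parasite enzyme with a five histidine tag at its C terminus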
Sequence of Dihydroorotate dehydrogenase (quinone), mitochondrial (Plasmodium falciparum (isolate 3D7)) (Q08210 whole entry, looked up): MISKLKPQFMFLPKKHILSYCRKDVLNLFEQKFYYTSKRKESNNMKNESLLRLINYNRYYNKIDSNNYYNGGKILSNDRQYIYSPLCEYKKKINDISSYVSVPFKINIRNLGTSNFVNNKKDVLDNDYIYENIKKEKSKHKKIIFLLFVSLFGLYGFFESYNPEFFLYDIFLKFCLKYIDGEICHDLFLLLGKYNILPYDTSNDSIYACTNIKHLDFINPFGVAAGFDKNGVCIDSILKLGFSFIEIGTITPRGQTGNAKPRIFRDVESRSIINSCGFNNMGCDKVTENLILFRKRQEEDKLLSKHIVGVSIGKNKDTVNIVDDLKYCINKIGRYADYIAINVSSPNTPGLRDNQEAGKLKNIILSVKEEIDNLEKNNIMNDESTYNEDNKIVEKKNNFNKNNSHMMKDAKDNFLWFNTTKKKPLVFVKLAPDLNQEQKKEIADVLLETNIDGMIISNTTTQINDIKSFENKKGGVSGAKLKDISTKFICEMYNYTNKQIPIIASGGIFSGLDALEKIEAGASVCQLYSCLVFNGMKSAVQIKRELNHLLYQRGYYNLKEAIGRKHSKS

[5] = inhibition of PAO1 biofilm formation – strain PAO1, LB-PBS medium, absorbance 600 nm, primary screen (AID 1176); conditions: P. aeruginosa PAO1 growth/biofilm, A600, 12 h; higher = more signal
[6] = growth modulation of vineyard yeast isolate – strain RM11-1a, OD600, basal, 24 h, primary screen (AID 1177);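 note: cultures grown under basal conditions with no added stressor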; conditions: S. cerevisiae RM11-1a growth, OD600, 24 h; higher = more signal, called active from +8 up or from −8 down
[7] = growth of efflux-deficient E. coli DRC39 – strain DRC39, OD650, 24 h, E. coli filamentation inducers, primary screen (AID 1178);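 note: growth measured as culture turbidity by optical density at 650 nm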; conditions: E. coli DRC39 acrAB, higher = more signal, called active from +8 up or from −8 down
[8] = growth of efflux-deficient E. coli DRC39 – strain DRC39, OD650, 48 h, E. coli filamentation inducers, primary screen (AID 1179);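 note: screen aims at cell division blockers that make cells filament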; conditions: E. coli DRC39 delta-acrAB growth, higher = more signal, called active from +8 up or from −8 down
[9] = viability profiling in RPMI8226 myeloma cells – cell-based, resazurin fluorescence, basal, 24 h, PK04 Diversity Set, profiling panel (AID 1180); conditions: higher = more signal;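 note: RPMI8826 multiple myeloma cell line at 5000 cells per well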
[10] = biological target: E3 ubiquitin-protein ligase XIAP (Homo sapiens) (UniProt P98170); assay: small molecules binding XIAP protein – biophysical, small-molecule microarray, fluorescence 635 nm, primary screen (AID 1181); conditions: higher = more signal;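 note: score merges 667 nm emission and signal to noise over triplicate slides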
Sequence of E3 ubiquitin-protein ligase XIAP (Homo sapiens) (P98170 whole entry, looked up, the tested form may be a part): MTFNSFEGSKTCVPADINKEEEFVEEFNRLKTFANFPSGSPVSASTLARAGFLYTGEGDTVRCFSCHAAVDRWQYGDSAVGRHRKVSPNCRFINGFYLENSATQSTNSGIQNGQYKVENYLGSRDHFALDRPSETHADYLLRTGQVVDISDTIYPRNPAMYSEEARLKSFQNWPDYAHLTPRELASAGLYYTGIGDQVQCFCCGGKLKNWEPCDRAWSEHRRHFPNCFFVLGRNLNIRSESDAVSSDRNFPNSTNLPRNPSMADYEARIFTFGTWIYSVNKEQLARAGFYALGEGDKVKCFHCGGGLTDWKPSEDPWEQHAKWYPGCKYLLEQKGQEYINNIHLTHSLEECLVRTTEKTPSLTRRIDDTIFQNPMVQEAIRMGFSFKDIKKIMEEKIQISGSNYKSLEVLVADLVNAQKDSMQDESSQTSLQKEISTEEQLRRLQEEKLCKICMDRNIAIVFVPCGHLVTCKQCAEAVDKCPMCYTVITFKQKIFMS

[11] = system: XIP peptide (Xip251-270) binding; assay: XIP fragment 251-270 binding compounds – biochemical, small-molecule microarray, fluorescence 635/667 nm, 0.1 µg/mL protein, primary screen (AID 1182); conditions: fluorescent protein binding, 635 nm, higher = more signal, called active from +8 up or from −8 down
[12] = system: XIP peptide (Xip251-270); assay: compounds binding XIP fragment 251-270 – biochemical, small-molecule microarray, fluorescence 635/667 nm, 0.5 µg/mL protein, primary screen (AID 1183); conditions: fluorescence 635 nm, higher = more signal
[13] = blood-stage malaria parasite viability loss – strain 3D7, DAPI fluorescence, 100 nL, primary screen (AID 1184);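 note: parasites grown inside human red blood cells in medium with human serum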; conditions: P. falciparum 3D7 growth, 3 d, higher = more signal
[14] = biological target: Homeobox protein Hox-A13 (Mus musculus) (UniProt Q62424); assay: disruptors of Hoxa13 oligonucleotide interaction – biochemical, fluorescence polarization, labeled oligonucleotide, primary screen (AID 1185); conditions: Hoxa13:DNA binding, 15 min, higher = more signal, called active from +8 up or from −8 down
Sequence of Homeobox protein Hox-A13 (Mus musculus) (Q62424 whole entry, looked up): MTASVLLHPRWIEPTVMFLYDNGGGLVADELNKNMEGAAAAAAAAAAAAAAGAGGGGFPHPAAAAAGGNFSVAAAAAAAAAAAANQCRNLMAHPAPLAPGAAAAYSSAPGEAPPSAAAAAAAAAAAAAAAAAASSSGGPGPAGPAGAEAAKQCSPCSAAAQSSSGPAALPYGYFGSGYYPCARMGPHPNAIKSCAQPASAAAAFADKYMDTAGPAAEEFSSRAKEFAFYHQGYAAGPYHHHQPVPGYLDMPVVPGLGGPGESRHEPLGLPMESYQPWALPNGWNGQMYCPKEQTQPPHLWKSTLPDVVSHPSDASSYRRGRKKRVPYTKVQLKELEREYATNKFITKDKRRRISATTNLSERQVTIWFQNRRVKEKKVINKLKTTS

[15] = blockers of DNA damage checkpoint Chk1 activation – imaging, HeLa, hydroxyurea, phospho-Chk1 antibody, percent positive cells, primary screen (AID 1186); conditions: hydroxyurea-induced phospho-Chk1 immunofluorescence imaging, higher = more signal
[16] = blockers of DNA damage checkpoint Chk1 activation – imaging, HeLa, hydroxyurea, phospho-Chk1 nuclear intensity, primary screen (AID 1187); conditions: hydroxyurea-induced phospho-Chk1 immunofluorescence imaging, higher = more signal

Row | SMILES | z-score [1] | z-score [2] | z-score [3] | composite z-score [4] | z-score [5] | z-score [6] | z-score [7] | z-score [8] | z-score [9] | composite z-score [10] | composite z-score [11] | composite z-score [12] | z-score [13] | z-score [14] | z-score [15] | z-score [16]
1 | CCOC(=O)C[C@H]1[C@H](OC(=O)c2ccccc2-c2ccccc2)[C@@H](NC(=O)CC(C)C)c2cc(OCCCO)ccc2N1C(=O)Cc1ccc(OC)cc1 | -0.211 | -0.184 (inactive) | 0.0683 (inactive) | 0.712 (inactive) | -0.165 (inactive) | -0.0992 (inactive) | -0.234 (inactive) | -0.488 (inactive) | 0.456 | -0.135 | -0.245 (inactive) | -0.328 | -0.106 | -5.17 (inactive) | 0.34 (inactive) | 0.524 (inactive)
2 | NC(=O)NCC#Cc1ccc2c(c1)[C@]1(C(=O)N2)[C@H](C(N)=O)[C@H]2C(=O)O[C@H](c3ccccc3)[C@H](c3ccccc3)N2[C@@H]1c1ccc(O)cc1 | 0.584 | -0.911 (inactive) | 0.204 (inactive) | -0.405 (inactive) | -0.212 (inactive) | -0.732 (inactive) | 0.0883 (inactive) | -0.612 (inactive) | -0.0275 | 0.156 | 1.49 (inactive) | 0.109 | -0.19 | -5.36 (inactive) | 0.0619 (inactive) | 0.044 (inactive)
3 | COCCOC(=O)N1C(=O)[C@@]2(c3cc(C#CCCO)ccc31)[C@H](C(N)=O)[C@H]1C(=O)O[C@H](c3ccccc3)[C@H](c3ccccc3)N1[C@@H]2c1ccc(O)cc1 | -0.256 | -0.089 (inactive) | 0.0773 (inactive) | -0.176 (inactive) | 0.181 (inactive) | -0.204 (inactive) | 0.125 (inactive) | -0.176 (inactive) | -0.104 | 0.142 | -0.13 (inactive) | -0.452 | 2.08 | -4.08 (inactive) | 0.0513 (inactive) | -0.0312 (inactive)
4 | COC(=O)[C@]1(CCC(=O)OC(C)(C)C)N=C(c2ccc(OCCCO)cc2)O[C@@H]1c1ccccc1CN=[N+]=[N-] | -1.72 | 1.01 (inactive) | -5.09 (inactive) | 0.965 (inactive) | 1.53 (inactive) | 1.84 (inactive) | 0.637 (inactive) | -0.721 (inactive) | -4.68 | -0.0773 | 1.52 (inactive) | 0.767 | -2.03 | -0.506 (inactive) | 0.121 (inactive) | -0.0667 (inactive)
5 | C[C@H]1C2[C@H](Cc3ccccc3)NC(=O)[C@]23C(=O)N[C@H](Cc2ccccc2)C(=O)N2CCC[C@H]2C(=O)NC/C=C\C/C=C/C3[C@@H]2O[C@]12C (some centres undefined) | 0.696 | -1.96 (inactive) | 1.22 (inactive) | -1.51 (inactive) | 1.01 (inactive) | -0.835 (inactive) | 1.11 (inactive) | -0.0988 (inactive) | 1.19 | 0.091 | 0.297 (inactive) | 0.192 | -0.227 | -6.27 (inactive) | -0.291 (inactive) | -0.104 (inactive)
6 | C=CC[C@]1(C(=O)NCc2ccccc2)N=C(c2ccc(OCCCO)cc2)O[C@H]1c1ccccc1N=[N+]=[N-] | -0.0155 | -0.737 (inactive) | -1.93 (inactive) | 1.52 (inactive) | 1.39 (inactive) | 0.599 (inactive) | 0.498 (inactive) | -0.822 (inactive) | -1.31 | 0.0623 | 0.525 (inactive) | 0.699 | -2.18 | -1.87 (inactive) | -0.22 (inactive) | 0.148 (inactive)
7 | C=CCOC(=O)[C@H]1[C@@H]2C(=O)O[C@@H](c3ccccc3)[C@@H](c3ccccc3)N2[C@@H](c2ccc(OCCOC(=O)[C@H]3C[C@H]4C(=O)N[C@@H](CCCCNC(C)=O)C(=O)N4[C@H]3c3ccc(O)cc3)cc2)[C@]12C(=O)Nc1ccc(I)cc12 | 0.452 | -0.371 (inactive) | -1.18 (inactive) | -0.325 (inactive) | 1.14 (inactive) | 1.38 (inactive) | -1.83 (inactive) | -1.16 (inactive) | -0.745 | -0.0784 | 0.159 (inactive) | 0.671 | -1.39 | 5.87 (inactive) | -0.484 (inactive) | -0.782 (inactive)
8 | CN1C(=O)C2C=CC(C(O)c3ccccc3)N(N(c3ccccc3)c3ccccc3)C2C1=O (centres undefined) | -0.112 | 0.833 (inactive) | -0.728 (inactive) | 0.0002 (inactive) | 0.226 (inactive) | 0.579 (inactive) | -0.854 (inactive) | 0.139 (inactive) | -0.323 | 0.259 | -0.274 (inactive) | -0.0284 | 0.796 | -1.72 (inactive) | 0.812 (inactive) | 0.606 (inactive)
9 | C=CCN1C(=O)[C@@]2(CC=C)N=C(c3ccc(OCCCO)cc3)O[C@H]2c2ccccc21 | -0.492 | -2.87 (inactive) | -3.88 (inactive) | -1.17 (inactive) | 2.21 (inactive) | 0.113 (inactive) | 1.19 (inactive) | 2.46 (inactive) | -3.54 | 0.0842 | 0.881 (inactive) | 0.751 | -1.99 | -2.65 (inactive) | -0.772 (inactive) | -0.86 (inactive)
